The values that follow come from PMC4336329 (PLoS ONE, 2015).

Among all 310,000 compounds or so, about 14,000 (4.5%) showed an effect of 50% or more. The effect is printed as a negative number. The sample as a whole holds a higher share of strong results than the screen did.
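Also: peak tail current of the secondary pulse compared with the same well before compound.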

Sequence of human ether-à-go-go-related gene (hERG) potassium channel (Q12809 whole entry, looked up): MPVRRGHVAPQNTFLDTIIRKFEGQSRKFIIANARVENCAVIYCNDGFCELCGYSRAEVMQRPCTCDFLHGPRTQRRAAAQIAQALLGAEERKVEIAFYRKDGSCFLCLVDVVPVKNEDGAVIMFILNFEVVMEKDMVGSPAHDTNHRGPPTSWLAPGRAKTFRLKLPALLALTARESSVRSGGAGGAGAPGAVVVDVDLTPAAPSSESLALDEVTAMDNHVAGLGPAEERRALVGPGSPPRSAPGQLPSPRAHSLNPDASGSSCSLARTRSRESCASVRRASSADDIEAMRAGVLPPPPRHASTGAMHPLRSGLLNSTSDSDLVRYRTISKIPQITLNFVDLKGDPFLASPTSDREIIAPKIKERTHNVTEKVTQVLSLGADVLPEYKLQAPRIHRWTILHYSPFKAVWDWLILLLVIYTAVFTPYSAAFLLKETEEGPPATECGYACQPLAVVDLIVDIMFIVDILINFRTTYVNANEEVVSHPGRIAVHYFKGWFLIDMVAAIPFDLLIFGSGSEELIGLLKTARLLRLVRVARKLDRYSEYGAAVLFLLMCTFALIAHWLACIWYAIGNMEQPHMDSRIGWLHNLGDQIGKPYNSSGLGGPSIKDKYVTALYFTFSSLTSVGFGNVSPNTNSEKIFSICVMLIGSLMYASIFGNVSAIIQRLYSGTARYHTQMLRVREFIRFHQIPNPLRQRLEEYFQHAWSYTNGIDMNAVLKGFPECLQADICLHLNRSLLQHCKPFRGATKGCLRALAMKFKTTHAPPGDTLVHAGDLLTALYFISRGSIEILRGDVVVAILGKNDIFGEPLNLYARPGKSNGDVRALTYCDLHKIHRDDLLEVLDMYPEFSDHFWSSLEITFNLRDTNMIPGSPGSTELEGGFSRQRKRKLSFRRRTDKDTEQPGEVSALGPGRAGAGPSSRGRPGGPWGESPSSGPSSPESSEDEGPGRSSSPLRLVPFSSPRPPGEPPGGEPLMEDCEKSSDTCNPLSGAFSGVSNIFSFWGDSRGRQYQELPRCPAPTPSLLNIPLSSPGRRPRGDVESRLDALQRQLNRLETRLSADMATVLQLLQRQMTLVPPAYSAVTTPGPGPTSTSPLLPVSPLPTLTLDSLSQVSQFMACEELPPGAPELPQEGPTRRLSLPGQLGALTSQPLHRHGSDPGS

This assay has as its target human ether-à-go-go-related gene (hERG) potassium channel (human, UniProt Q12809). Kind of assay: primary screen, population patch clamp on CHO cells stably expressing hERG; higher = less effect of the substance.
As to `Cc1nnc(C)c2c(C)n(C(c3ccccc3)c3ccccc3)c(C)c12`, the “hERG current change (%, negative = inhibition) at 10uM” value is -71.4%.
Turning to `COc1cc(NC(=S)N2CCN(C/C=C/c3ccccc3)CC2)cc(OC)c1`, the “hERG current change (%, negative = inhibition) at 10uM” value is -10.7%.
Consider `COCCNC(=O)CSc1nc2cc3c(cc2c(=O)n1Cc1ccco1)OCO3`, for which the “hERG current change (%, negative = inhibition) at 10uM” value was -27.4%.
`CCN(CC)S(=O)(=O)c1ccc2c(c1)nc(CCC(=O)OCC(=O)Nc1c(F)cccc1F)n2C`: the “hERG current change (%, negative = inhibition) at 10uM” value is reported as -34.6%.
For `CCN(CC(=O)NCc1ccc(F)cc1)C(=O)COc1ccc(C)c(C)c1`, the “hERG current change (%, negative = inhibition) at 10uM” value is reported as -53.6%.
Turning to `C=C(C)C(=O)N1CC2(CC(c3cccc(NC(=O)COc4ccc(Cl)cc4)c3)=NO2)C[C@@H]1C(N)=O` (stereo partly drawn), the “hERG current change (%, negative = inhibition) at 10uM” value is -15.3%.
The value for `O=C(NCc1ccccc1)C1=C[C@@H](c2ccc3c(c2)OCO3)C[C@@H](OCc2ccc(CO)cc2)O1` was -25%; that for `CCOC(=O)NC1(C(F)(F)F)NC(=O)N(C2CCCCC2)C1=O` (stereo not drawn) was -3.7%.
For `O=C(CN1CCN(c2ccccc2)CC1)Nc1ccccc1Sc1ccccc1`, the “hERG current change (%, negative = inhibition) at 10uM” value is on record as 9.55%.
In the case of `COC(=O)c1ccc(C2c3c(oc4ccc(Cl)cc4c3=O)C(=O)N2CCN2CCOCC2)cc1` (stereo not drawn), the “hERG current change (%, negative = inhibition) at 10uM” value is given as -35.2%.
Take `COc1cccc(C(=O)C2CCCN(CC3=Cc4cc(OC)ccc4OC3)C2)c1` (stereo not drawn): the “hERG current change (%, negative = inhibition) at 10uM” value is recorded as -56.6%.
In the case of `O=C(Nc1cccc(S(=O)(=O)N2CCOCC2)c1)C1CCCN(C(=O)c2ccc(Cl)cc2)C1` (stereo not drawn) it was -32.4%; in that of `CCOC(=O)C1CCN(C(=O)COC(=O)CSc2ccc([N+](=O)[O-])cc2)CC1`, -39.5%; in that of `O=C(Nc1cccc(S(=O)(=O)N2CCCCC2)c1)C1CC1`, -10.6%.
The value for `Cc1ccc(C(=O)NCC(c2ccco2)N2CCc3ccccc32)cc1` (stereo not drawn) was -13%.
For `Cc1ccc2c(C)c(C(=O)Nc3c(C)n(C)n(-c4ccccc4)c3=O)oc2c1`, the “hERG current change (%, negative = inhibition) at 10uM” value is given as -2.96%.
The value for `CCN(Cc1cccs1)C(=O)c1cccc(S(=O)(=O)N2CCN(C)CC2)c1` was -14.1%; that for `CN(CC(=O)Nc1ccccc1C(=O)N1CCCC1)S(=O)(=O)c1ccc(Cl)cc1` was -22.8%; that for `O=C(Oc1ccc(Br)cc1)c1cccnc1` was 4.3%.
Regarding `N#C/C(=C\c1ccc(N2CCCC2)c([N+](=O)[O-])c1)c1nc2ccccc2[nH]1`, the “hERG current change (%, negative = inhibition) at 10uM” value is -35.5%.
For the compound `COc1ccc(C[C@H]2CN3C(=NC[C@@H]3Cc3ccccc3)N2CCNC(=O)CCC2CCCCC2)cc1`, the “hERG current change (%, negative = inhibition) at 10uM” value is reported as -73.7%.
As to `CN1C(C(=O)NCc2cccc(Br)c2)CC2Cn3c(nc4ccccc43)C21` (stereo not drawn), the “hERG current change (%, negative = inhibition) at 10uM” value is recorded as -67.7%.
The value for `CCc1ccccc1NC(=O)Cn1nc(C(F)(F)F)c2c1CCC2` was 7.74%; that for `Cc1ccc(SC/C(O)=C(\C#N)c2nc3ccccc3s2)cc1` was 29.9%.
On to `COc1cc(CN2CCN(C(c3ccccc3)c3ccccc3)CC2)cc(OC)c1OC.O=C(O)C(=O)O`, for which the “hERG current change (%, negative = inhibition) at 10uM” value was -17.2%.
The value for `O=C(CSc1nnc(CN2CCOCC2)n1-c1ccc(Cl)cc1)Nc1ccc2c(c1)OCO2` was -9.87%; that for `O=C(OC(C(=O)NC1CCCC1)c1ccccn1)c1cccs1` (stereo not drawn) was -3.4%.
The value for `Cc1cc(NC(=O)c2cnn3cccnc23)n(-c2ccccc2)n1` was -61.8%; that for `Cc1cccc(C(=O)N2CCc3cc(-c4nc(NC(=O)CN5CCCC5)sc4C)ccc32)c1` was -0.886%; that for `Cc1cccc(OCC(=O)N2CCN(Cc3ccncc3)CC2)c1.O=C(O)C(=O)O` was 8.94%.
The value for `CCN1CCCC1CNS(=O)(=O)c1ccc(F)c(Cl)c1` (stereo not drawn) was 9.12%; that for `COC(=O)CN(C)C(=O)CC1C(=O)NCCN1CC(C)(C)C` (stereo not drawn) was 22.8%; that for `O=C(Nc1ccccc1Oc1cccnc1)C1CCCN(Cc2cccc(Cl)c2)C1` (stereo not drawn) was -30.2%.
With `O=C(NCc1nnc(SCC(=O)N2CCN(c3ccccc3)CC2)o1)c1ccc(F)cc1`, the “hERG current change (%, negative = inhibition) at 10uM” value is listed as -5.96%.
As to `Cc1cccc(-c2nc(CSCC(=O)N3CCN(c4ccccn4)CC3)c(C)o2)c1`, the “hERG current change (%, negative = inhibition) at 10uM” value is -41.2%.
For the compound `CCCN(CCC)CCN1C(=O)C2C(C(=O)Nc3cccc(SC)c3)C3C=CC2(O3)C1C(=O)NC1CCCCC1` (stereo not drawn), the “hERG current change (%, negative = inhibition) at 10uM” value is -68.2%.
On to `CC(=O)c1cccc(Nc2cc(C)nc3ccccc23)c1.Cl`, for which the “hERG current change (%, negative = inhibition) at 10uM” value is given as -64%.
The value for `CN(C)/C=C(\C(=O)c1ccc(F)cc1F)c1nnnn1-c1ccccc1` was 21.1%.
For `Fc1ccc2[nH]c3c(N4CCN(C5CCCCC5)CC4)ncnc3c2c1`, the “hERG current change (%, negative = inhibition) at 10uM” value is -46.7%.
In the case of `CCOC(=O)C1CCN(S(=O)(=O)c2ccc3[nH]c(=O)ccc3c2)CC1` it was -45.3%.
The value for `COc1ccc(NC(=O)C(F)(F)F)cc1OC` was 15.1%; that for `Cn1c(SCC(=O)N2CCCc3ccccc32)nnc1-c1c[nH]c2ccccc12` was -10.2%; that for `COc1ccc(CNc2ncc(-c3ccc(F)cc3)n2C)c2ccccc12.O=C(O)C(=O)O` was -35.1%.
Consider `Cc1ccc(-c2nnc(SCC(=O)Nc3sc(C)c(C)c3C#N)n2C)cc1`, for which the “hERG current change (%, negative = inhibition) at 10uM” value was -54.1%.
Take `CCOc1ccc2nc(/N=C/c3nc(-c4ccccc4)oc3O)sc2c1`: the “hERG current change (%, negative = inhibition) at 10uM” value is recorded as 4.73%.
Regarding `O=C(c1cc([N+](=O)[O-])cc([N+](=O)[O-])c1)N(Cc1nnc(-c2ccccc2Cl)o1)C1CC1`, the “hERG current change (%, negative = inhibition) at 10uM” value is reported as -36.8%.
Regarding `O=C(CCc1nnc2ccc(NCc3ccco3)nn12)N1CCN(c2ccccc2)CC1`, the “hERG current change (%, negative = inhibition) at 10uM” value is -56.3%.
For `CC(OC(=O)C1CCN(S(=O)(=O)c2ccccc2)CC1)C(=O)Nc1ncc(Cl)cc1Cl` (stereo not drawn), the “hERG current change (%, negative = inhibition) at 10uM” value is reported as -64%.
`CC(NC(=O)C(C)N1CCN(Cc2ccccc2)CC1)c1ccc(F)cc1` (stereo not drawn): the “hERG current change (%, negative = inhibition) at 10uM” value is listed as 5.35%.
As to `O=c1[nH]cccc1-c1nc2ccccc2n1Cc1ccc(F)cc1`, the “hERG current change (%, negative = inhibition) at 10uM” value is -22.5%.
In the case of `Cc1c(NC(=O)CN2CCN(c3ccc(O)cc3)CC2)c(=O)n(-c2ccccc2)n1C` it was 21%; in that of `CCOc1ccc(OCCCC(=O)Nc2nc3ccccc3[nH]2)cc1`, 12%.
The value for `O=C(CN1CCC(NC(=O)Nc2ccccc2)CC1)Nc1ccccc1F` was -18.3%; that for `CCOc1cc2c(Cl)ncnc2c(OCC)c1OCC` was 23.3%.
